# Laboratory results published in PubChem BioAssay (NCI).
# This is part of a sample that, as a whole, favours compounds with a hit. Of some 83,000 tested, about 20% had one in any assay.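 Treatment: one concentration, 48 hours, 96-well format. Scoring: percent growth, with anything below 10 considered active.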 Calls of active or inactive are those of the source.
# Test system: SK-MEL-2 melanoma
# Assay: NCI-60 one-dose screen, 48 h (100 = growth as untreated, 0 = no growth, -100 = all killed)
# Conditions: 10 µM unless noted
row,SMILES,growth
1,O=C(Nn1c(NCC(=O)N2c3ccccc3Sc3ccccc32)nnc1-c1ccc(O)cc1)c1ccccc1,101% (inactive)
2,N#C/C(=C\c1cccc2cnccc12)n1nnc2cccc(F)c21,52.8% (inactive)
3,O=C(S)CNC(=O)c1ccccc1,101% (inactive)
4,CN(C)c1ccc2nc3ccc(=[N+](C)C)c([N+](=O)[O-])c-3sc2c1,47.2% (inactive)
5,O=C1c2ccccc2NC(n2sc3ccccc3c2=O)N1c1ccccc1 (stereo unspecified),99.5% (inactive)
6,Cc1nc2ccccc2c(/C=C/c2ccccc2)c1C(=O)/C=C/c1ccc(C(F)(F)F)cc1,-22.5% (active)
7,CCOC(=O)c1nc(Nc2ccc(C(C)=O)cc2)sc1C,106% (inactive)
8,Oc1ccc(Cl)cc1Cc1cc(Cl)cc(Cl)c1O,37.4% (inactive)
9,COc1nc2ccc(C)cc2cc1-c1nc2c(cnn2-c2ccc(Br)cc2)c(=O)[nH]1,48.2% (inactive)
10,CC(=O)OC[C@H]1OC(Sc2sc(C(=O)c3ccc(Cl)cc3)c(N)c2-c2nc3ccccc3s2)[C@H](OC(C)=O)[C@@H](OC(C)=O)[C@@H]1OC(C)=O (stereo partly specified),104% (inactive)
11,O=C1NC(=O)C(Cn2cnc3ccccc32)N1 (stereo unspecified),107% (inactive)
12,COc1cc(/C=C/C(=O)/C=C/c2cc(OC)c3c(c2OC)OCO3)c(OC)c2c1OCO2,28.1% (inactive)
13,COc1c(B(O)O)cc(C)cc1-c1nc2ccc3[nH]ncc3c2c2c1CCCC2,102% (inactive)
14,CCCCCCN(CCCCCC)c1ccc(/C=C2/SC(=O)NC2=O)c(C)c1,83% (inactive)
15,COC(=O)c1ccc2[nH]c(O)c(C(=Nc3ccc(N(C)C(=O)CN4CCN(C)CC4)cc3)c3ccccc3)c2c1,-4.99% (active)
16,CCOC(=O)CC1C(COC(=O)NC)OC(n2cnc3c(NC(=O)Nc4ccccc4)ncnc32)C1O[Si](C)(C)C(C)(C)C (stereo unspecified),60% (inactive)
17,CN1C(=O)N(C)C2Nn3c(s/c(=C\c4ccccc4)c3=O)=NC21 (stereo unspecified),109% (inactive)
18,COc1cc(C(=O)c2cc(C)c3[nH]c4ccc(C)cc4c3c2C)cc(OC)c1OC,60.4% (inactive)
19,CC(=O)N1CCN(c2ccc(OCC3CO[C@](Cn4ccnc4)(c4ccc(Cl)cc4Cl)O3)cc2)CC1 (stereo partly specified),86.8% (inactive)

row,SMILES,growth
1,CN1CCN(Cc2ccc(NC(=O)c3cncc(C#Cc4cnccc4C#N)c3)cc2C(F)(F)F)CC1,52% (inactive)
2,CCOC(=O)/C(C#N)=C\Nc1ccc2ncnc(Nc3ccc(Cl)cc3Cl)c2c1,110% (inactive)
3,Cn1cc(C(=O)c2nc(-c3cn(C)c4ccc(F)cc34)no2)c2cc(F)ccc21,102% (inactive)
4,c1cc(-c2nnc(SSc3ncnc4nc[nH]c34)o2)ccn1,15.9% (inactive)
5,CN(C)CC#Cc1ccc2ncc(C#N)c(Nc3ccc(F)c(Cl)c3)c2c1,38.3% (inactive)
6,C#Cc1cccc(NC(=O)Nc2ccccc2NC(=O)CCl)c1,-56% [8.25 µM] (active)
7,COc1ccc2c(c1OC)C(=O)O[C@H]2[C@H]1c2c(cc3c(c2OC)OCO3)CCN1C,106% (inactive)
8,Cc1ccc2c(-c3cc(-c4ccccc4)nc(N)c3C#N)cc(=O)oc2c1,97.1% (inactive)
9,C[C@]12CC[C@@H]3c4cc(OC(F)F)c(OS(N)(=O)=O)cc4CC[C@H]3[C@@H]1CC[C@@H]2O,46.3% (inactive)
10,CC(=O)Oc1ccccc1C(=O)N=C1[Se]CCCN1C(=O)c1ccccc1OC(C)=O,91.4% (inactive)
11,N#Cc1c(-c2ccc(Cl)cc2)nc2c(c(-c3ccccc3)nn2-c2ccccc2)c1-c1ccc(O)cc1,74.5% (inactive)
12,CC(=O)c1ccc(Nc2nc(C(C)=O)c(C)s2)cc1,105% (inactive)
13,O=C(CCCCCCSc1nc(-c2ccccc2)cc(-c2ccccc2)n1)NO,74% (inactive)
14,Cc1cc(Cl)ccc1NS(=O)(=O)c1ccc(-c2cnc(C3CC3)o2)cc1,80.4% (inactive)
15,Brc1ccc2[nH]cc(-c3nc(-c4c[nH]c5ccncc45)cs3)c2c1,-46.8% (active)
16,COc1cc(C(=O)/C=C/c2c(Cl)nc3sccn23)cc(OC)c1OC,86.1% (inactive)
17,N/C(=N\c1nc2ccccc2s1)NC(=O)Nc1cccc2ccccc12,38.7% (inactive)
18,NC1CCN(c2nc(Nc3cccc(C(F)(F)F)c3)c3c(=O)[nH]ccc3n2)CC1,-77.6% (active)
19,COc1ccc(/C=N/Nc2cc(=O)[nH]c3ccc(Cl)cc23)cc1,48.8% (inactive)

# Test system: EKVX NSCLC
# Assay: as above
# Conditions: 10 µM unless noted
row,SMILES,growth
1,O=C(Nn1c(NCC(=O)N2c3ccccc3Sc3ccccc32)nnc1-c1ccc(O)cc1)c1ccccc1,103% (inactive)
2,N#C/C(=C\c1cccc2cnccc12)n1nnc2cccc(F)c21,24.9% (inactive)
3,O=C(S)CNC(=O)c1ccccc1,95.8% (inactive)
4,CN(C)c1ccc2nc3ccc(=[N+](C)C)c([N+](=O)[O-])c-3sc2c1,25% (inactive)
5,O=C1c2ccccc2NC(n2sc3ccccc3c2=O)N1c1ccccc1 (stereo unspecified),85.5% (inactive)
6,Cc1nc2ccccc2c(/C=C/c2ccccc2)c1C(=O)/C=C/c1ccc(C(F)(F)F)cc1,-28.8% (active)
7,CCOC(=O)c1nc(Nc2ccc(C(C)=O)cc2)sc1C,97.8% (inactive)
8,Oc1ccc(Cl)cc1Cc1cc(Cl)cc(Cl)c1O,35.6% (inactive)
9,COc1nc2ccc(C)cc2cc1-c1nc2c(cnn2-c2ccc(Br)cc2)c(=O)[nH]1,53.5% (inactive)
10,CC(=O)OC[C@H]1OC(Sc2sc(C(=O)c3ccc(Cl)cc3)c(N)c2-c2nc3ccccc3s2)[C@H](OC(C)=O)[C@@H](OC(C)=O)[C@@H]1OC(C)=O (stereo partly specified),80.4% (inactive)
11,O=C1NC(=O)C(Cn2cnc3ccccc32)N1 (stereo unspecified),100% (inactive)
12,COc1cc(/C=C/C(=O)/C=C/c2cc(OC)c3c(c2OC)OCO3)c(OC)c2c1OCO2,87.7% (inactive)
13,COc1c(B(O)O)cc(C)cc1-c1nc2ccc3[nH]ncc3c2c2c1CCCC2,54.2% (inactive)
14,CCCCCCN(CCCCCC)c1ccc(/C=C2/SC(=O)NC2=O)c(C)c1,79.1% (inactive)
15,COC(=O)c1ccc2[nH]c(O)c(C(=Nc3ccc(N(C)C(=O)CN4CCN(C)CC4)cc3)c3ccccc3)c2c1,54% (inactive)
16,CCOC(=O)CC1C(COC(=O)NC)OC(n2cnc3c(NC(=O)Nc4ccccc4)ncnc32)C1O[Si](C)(C)C(C)(C)C (stereo unspecified),67.5% (inactive)
17,CN1C(=O)N(C)C2Nn3c(s/c(=C\c4ccccc4)c3=O)=NC21 (stereo unspecified),96.5% (inactive)
18,COc1cc(C(=O)c2cc(C)c3[nH]c4ccc(C)cc4c3c2C)cc(OC)c1OC,44.1% (inactive)
19,CC(=O)N1CCN(c2ccc(OCC3CO[C@](Cn4ccnc4)(c4ccc(Cl)cc4Cl)O3)cc2)CC1 (stereo partly specified),87.9% (inactive)

row,SMILES,growth
1,CN1CCN(Cc2ccc(NC(=O)c3cncc(C#Cc4cnccc4C#N)c3)cc2C(F)(F)F)CC1,66.4% (inactive)
2,CCOC(=O)/C(C#N)=C\Nc1ccc2ncnc(Nc3ccc(Cl)cc3Cl)c2c1,41.7% (inactive)
3,Cn1cc(C(=O)c2nc(-c3cn(C)c4ccc(F)cc34)no2)c2cc(F)ccc21,107% (inactive)
4,c1cc(-c2nnc(SSc3ncnc4nc[nH]c34)o2)ccn1,82.3% (inactive)
5,CN(C)CC#Cc1ccc2ncc(C#N)c(Nc3ccc(F)c(Cl)c3)c2c1,30.8% (inactive)
6,C#Cc1cccc(NC(=O)Nc2ccccc2NC(=O)CCl)c1,71.9% [8.25 µM] (inactive)
7,COc1ccc2c(c1OC)C(=O)O[C@H]2[C@H]1c2c(cc3c(c2OC)OCO3)CCN1C,95.4% (inactive)
8,Cc1ccc2c(-c3cc(-c4ccccc4)nc(N)c3C#N)cc(=O)oc2c1,113% (inactive)
9,C[C@]12CC[C@@H]3c4cc(OC(F)F)c(OS(N)(=O)=O)cc4CC[C@H]3[C@@H]1CC[C@@H]2O,40.2% (inactive)
10,CC(=O)Oc1ccccc1C(=O)N=C1[Se]CCCN1C(=O)c1ccccc1OC(C)=O,75.7% (inactive)
11,N#Cc1c(-c2ccc(Cl)cc2)nc2c(c(-c3ccccc3)nn2-c2ccccc2)c1-c1ccc(O)cc1,67.8% (inactive)
12,CC(=O)c1ccc(Nc2nc(C(C)=O)c(C)s2)cc1,93.2% (inactive)
13,O=C(CCCCCCSc1nc(-c2ccccc2)cc(-c2ccccc2)n1)NO,57.1% (inactive)
14,Cc1cc(Cl)ccc1NS(=O)(=O)c1ccc(-c2cnc(C3CC3)o2)cc1,32.4% (inactive)
15,Brc1ccc2[nH]cc(-c3nc(-c4c[nH]c5ccncc45)cs3)c2c1,-67.7% (active)
16,COc1cc(C(=O)/C=C/c2c(Cl)nc3sccn23)cc(OC)c1OC,90.7% (inactive)
17,N/C(=N\c1nc2ccccc2s1)NC(=O)Nc1cccc2ccccc12,40.2% (inactive)
18,NC1CCN(c2nc(Nc3cccc(C(F)(F)F)c3)c3c(=O)[nH]ccc3n2)CC1,4.44% (active)
19,COc1ccc(/C=N/Nc2cc(=O)[nH]c3ccc(Cl)cc23)cc1,63.8% (inactive)
